This passage reports inhibition results from PubChem BioAssay AID588852 (The Scripps Research Institute Molecular Screening Center, 2011).

Screen size: about 360,000 compounds; about 4,600 (1.3%) were called active.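 Rule for the calls: active = percent inhibition above its own plate's cutoff, namely the mean of that plate's compound wells plus 3 SD; inactive = the rest.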 The entries come from a sample that favours actives as a whole.

The target in the experiment is Muscarinic acetylcholine receptor M1 (Homo sapiens) (UniProt P11229). Kind of experiment: human M1 muscarinic receptor antagonists, primary screen, CHO-K1 cells, Fluo-8 calcium fluorescence, 1536-well (AID 588852).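 Note: peak over basal fluorescence ratio during 140 s after agonist addition; 0% = ACh EC80 plus DMSO and 100% = DMSO alone without agonist.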 To be noted: CHO-K1 hM1, Fluo-8 calcium fluorescence, ACh EC80 antagonist; at 3 µM; stronger effect = higher value.
Sequence of Muscarinic acetylcholine receptor M1 (Homo sapiens) (P11229 whole entry, looked up): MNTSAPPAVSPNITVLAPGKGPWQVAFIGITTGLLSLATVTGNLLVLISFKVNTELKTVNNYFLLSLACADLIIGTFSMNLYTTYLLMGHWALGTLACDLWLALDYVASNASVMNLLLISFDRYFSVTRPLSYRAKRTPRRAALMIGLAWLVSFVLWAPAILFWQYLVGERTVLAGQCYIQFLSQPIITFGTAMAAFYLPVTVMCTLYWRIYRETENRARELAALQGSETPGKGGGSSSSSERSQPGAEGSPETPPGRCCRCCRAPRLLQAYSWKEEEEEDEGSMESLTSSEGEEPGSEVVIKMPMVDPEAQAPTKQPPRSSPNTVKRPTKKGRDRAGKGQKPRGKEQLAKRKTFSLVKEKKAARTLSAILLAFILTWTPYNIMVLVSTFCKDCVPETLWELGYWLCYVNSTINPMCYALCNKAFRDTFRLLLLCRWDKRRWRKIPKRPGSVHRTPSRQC
With `NC(=O)C1=C[C@@H](c2csc3ccccc23)C[C@@H](OCc2ccc(CO)cc2)O1`, the inhibition was -1.54% (inactive).
`Cc1nn(C)c(Cl)c1CN1CCC(Oc2ccc(C(=O)N3CCCC3)cc2)CC1`: the inhibition was 8.44% (inactive).
As to `CCN(CC)CCNC(=O)c1ccc(NC(=O)c2c(F)cccc2Cl)cc1`, the inhibition is -0.98% (inactive).
Next, `CC(=O)Nc1cc(-c2ccc(N3CCN(C)CC3)cc2)cn2c(-c3ccc(F)cc3)cnc12`: -18.1% (inactive); `Cc1ccc(CN2CC(C(=O)NNC(=O)Cn3ccc(C(F)(F)F)n3)CC2=O)cc1` (stereo not given): -4.1% (inactive).
In the case of `Cc1nc2c(OCc3ccc(Cl)cc3)cccn2c1N(C)Cc1cccs1` it was 38.4% (active); in that of `Cc1ccc(C)c(S(=O)(=O)N2CCN(CC(=O)Nc3ccc([N+](=O)[O-])cc3)CC2)c1`, 9.07% (inactive).
On to `CC(C)c1ccc(N2CC(C(=O)Nc3nccs3)CC2=O)cc1` (stereo not given), for which the inhibition was 12.6% (inactive).
In the case of `COc1ccc(-c2cc(C(=O)NCCCN3CCCC3=O)c3ccccc3n2)cc1OC` it was 19.9% (inactive); in that of `CN1/C(=c2/s/c(=C3/C(=O)N(c4ccccc4)NC3=Nc3ccccc3)n(C)c2=O)C(C)(C)c2ccccc21`, 12.2% (inactive); in that of `Nc1nnc(SCC(=O)Nc2ccc3nc(SCC(=O)Nc4ccccc4)sc3c2)s1`, 30.3% (active).
With `Cc1ccc(NC(=O)C(C)c2cccc(C(=O)c3ccccc3)c2)cc1` (stereo not given), the inhibition is 28.2% (active).
Regarding `CC(C)(C)N1C(=O)c2c(C(=O)OCc3ccccc3)[nH]c(-c3ccccc3)c2C1=O`, the inhibition is -12.3% (inactive).
Take `CC(C)(C)CC(=O)Nc1nc(C(N)Cc2ccc(C(F)(F)F)cc2)cs1` (stereo not given): the inhibition is -6.85% (inactive).
In the case of `Cn1c(=O)n(C)c2cc(NS(=O)(=O)c3ccc(F)cc3)ccc21` it was 4.92% (inactive); in that of `CCCc1nnc(SCC(=O)Nc2ccc(C(=O)OCC)cc2)o1`, 9% (inactive); in that of `O=C(CC(O)(C(F)(F)F)C(F)(F)F)Nc1ccc(Cl)c(Cl)c1`, 41.1% (active).
On to `CCOC(=O)[C@H]1[C@H]2COc3ccccc3[C@@H]2N2C(=O)CN(Cc3ccccc3)C(=O)[C@@]12C`, for which the inhibition was 7.51% (inactive).
Turning to `Cc1cc2c(cc1C)N1C(=O)c3cc4ccccc4cc3NC(=O)C1C(=O)N2` (stereo not given), the inhibition is -27% (inactive).
Next, `CCc1ccccc1NC(=O)NCCN1CCCCC1`: -20.3% (inactive); `O=C(NCc1ccccc1CN1CCCC1)C1CCN(S(=O)(=O)c2ccc(Cl)cc2)CC1`: 35.7% (active); `CCOC(=O)[C@H]1[C@H]2COc3cc(OC)ccc3[C@@H]2N2C(=O)CN(Cc3ccc(Cl)cc3)C(=O)[C@@]12C`: -8.3% (inactive).
With `CC(C)(C)C(=O)NC1CC2CCCC(C1)N2C(=O)Nc1ccccc1F` (stereo not given), the inhibition is -7.35% (inactive).
Next, `CCOC(=O)C1=CC[C@@H](c2ccncc2)N(S(=O)(=O)c2ccc(C)cc2)C1`: 24.6% (inactive); `O=C(CSc1nc2ccccc2c(=O)n1CCCO)NC1CC1`: -2.1% (inactive).
As to `Cc1ccccc1OCC(=O)NNC(=O)c1cc(S(=O)(=O)N(C)C)ccc1N1CCCC1`, the inhibition is -9.89% (inactive).
On to `O=C(NCC(O)c1nc2ccccc2[nH]1)c1ccc(Br)cc1` (stereo not given), for which the inhibition is -13.3% (inactive).
As for `CCCC[C@@H]1CN=C(N)N1CCCC`, the inhibition was 8.39% (inactive).
Consider `CCCCCn1c(=O)[nH]c2cc(C(=O)NCCCN3CCCCC3C)ccc2c1=O` (stereo not given), for which the inhibition was 27.5% (active).
In the case of `COc1ccccc1CC1(C)C(=O)Nc2ccc(OC(F)(F)F)cc21` (stereo not given) it was -12.6% (inactive).
Consider `Nc1ncnc2c1ncn2[C@@H]1O[C@H](C(=O)NCC(F)(F)F)[C@@H](O)[C@H]1O`, for which the inhibition was -26.1% (inactive).
Consider `CC1(C)CC(N2CCN(C(c3ccccc3)c3ccccc3)CC2)=CC(=[N+]2CCCCC2)C1`, for which the inhibition was 72.8% (active).
Consider `CC(CN1CCCCC1)c1ccccc1` (stereo not given), for which the inhibition is -23.4% (inactive).
As to `COc1ccc(OCCNS(=O)(=O)Cc2ccccc2)cc1`, the inhibition was -0.06% (inactive).
Next, `O=C(c1ccco1)N1CCN(CCOc2ccccc2)CC1`: -9.86% (inactive); `CCCc1nc2c3ccccc3ccn2c1Cc1ccccc1C(F)(F)F`: 0.78% (inactive).
As for `Cc1cc2nc(-c3ccco3)c(Cc3cccc(F)c3)n2c(C)c1Br`, the inhibition is -9.48% (inactive).
On to `O=C(Nc1ccncc1)c1cc2ccccc2o1`, for which the inhibition was 11.1% (active).
In the case of `CN(Cc1ccccc1)C(=O)CCC1CCN(C(=O)c2ccco2)CC1`, the inhibition was 31.3% (active).
Next, `COc1ccc(-n2c(=O)[nH]c3cc(C(=O)NCCc4ccc(OC)c(OC)c4)ccc3c2=O)c(OC)c1`: -8.11% (inactive).
Next, `COc1ccc(-c2nc3ccc(Br)cn3c2Cc2ccc(C)cc2)cc1OC`: -18.2% (inactive); `CCOC(=O)c1ccn(S(=O)(=O)c2ccc(C)cc2)c1-c1ccccc1`: 13.3% (inactive).
Next, `Nc1c(C(=O)c2cccs2)sc2nsc(SCCN3CCCCC3)c12`: 44.1% (active); `Cn1c(SCC(=O)N2CCCCC2)nc2c(c1=O)SCC2`: 17.4% (inactive).
For the compound `COC(C)(C)[C@]12CC(O)(C(C)C)ON1[C@H]1CCCCC1N2O` (stereo not given in full), the inhibition is 2.96% (inactive).
In the case of `COc1ccccc1CNC(=O)c1ccc(Cl)c(S(=O)(=O)N2CCCC2)c1`, the inhibition was -5.01% (inactive).
In the case of `COc1ccc(C(=O)NC2CCCc3c2cnn3-c2cccc(C)c2C)c(OC)n1` (stereo not given) it was 46.9% (active); in that of `Cc1cccc(N2CCN(Cc3c(C)n(C)n(-c4ccccc4)c3=O)CC2)c1C`, 12.1% (inactive).
Next, `Cc1cc(OCCN2CCCC2)cc(C(C)C)c1`: 82.3% (active).
Next, `CCN(CC(=O)Nc1ccc(S(=O)(=O)N2CCCC2)cc1)CC(=O)Nc1cccc(OC)c1`: -10.7% (inactive); `COC(=O)CCSc1nccn1Cc1ccccc1`: -11.6% (inactive).
Turning to `CN1C(=O)c2ccc(NC(=O)c3c(F)c(F)c(F)c(F)c3F)cc2C1=O`, the inhibition was -10% (inactive).
As for `CCN(CC)S(=O)(=O)c1ccc(N(C)Cc2cccc(OC)c2OC)nc1`, the inhibition is 7.81% (inactive).
In the case of `O=c1c2c(nc3n1CCCCC3)sc1c(O)cccc12` it was -13.7% (inactive).
As for `Cc1ccc2cc3cc(C(=O)N4CCCCCC4)oc3nc2c1`, the inhibition is -17.6% (inactive).
As to `Cc1c(CN2CCCC(C(=O)c3cccc(Cl)c3)C2)c(=O)n(-c2ccccc2)n1C` (stereo not given), the inhibition was 27.6% (active).
Next, `CC(Sc1sc(=S)sc1SC(C)C(=O)O)C(=O)O` (stereo not given): 1.12% (inactive); `COC(=O)c1ccc2c(c1)S(=O)(=O)NC(=NCCCN1CCOCC1)S2`: -10.8% (inactive).
Next, `CC1CCCC(C)N1C(=O)COC(=O)COc1ccccc1C#N` (stereo not given): -15.1% (inactive); `CCCCN1C(=O)/C(=C2/C=CC=CN2C)SC1=S`: 37.9% (active); `COc1cc(C(=S)N2CCOCC2)ccc1O`: 0.12% (inactive).
Next, `CCC1=Nc2cc(C(=O)NCCCN3CCOCC3)ccc2Sc2ccc(Br)cc21`: 1.43% (inactive); `Fc1cccc(Cc2c(-c3cccc(Cl)c3)nc3ccc(Br)cn23)c1`: -20.5% (inactive); `CCOC(=O)c1ccccc1NS(=O)(=O)c1c(C)nc2sccn2c1=O`: 6.39% (inactive).
Regarding `Nc1ncnc2c1ncn2[C@@H]1O[C@H](C(=O)N2CCSC2)[C@@H](O)[C@H]1O`, the inhibition was -21.6% (inactive).
In the case of `COc1ccc(-c2cc(C(=O)n3cnc4ccccc43)c3ccccc3n2)cc1` it was -11.1% (inactive); in that of `COc1ccc(-c2cc(NC=O)c3ncc(-c4ccccc4)n3c2)cc1OC`, 4.7% (inactive).
As to `N#C[C@]1(S(=O)(=O)c2ccccc2)C[C@@H]2ON=C(c3cccc(Br)c3)[C@@H]2C1`, the inhibition was 33.5% (active).
Next, `COc1ccc(CC(=O)Nc2ccccc2NC(=O)c2ccco2)cc1OC`: -6.85% (inactive).
As to `O=C(CSc1nc(=O)n2ccccc2n1)Nc1ccc2c(c1)OCCO2`, the inhibition was 35.3% (active).
Next, `CN(Cc1ccccc1)CC(O)COc1ccc(CNCc2cc3ccccc3s2)cc1` (stereo not given): 15.1% (inactive).
Next, `O=C(CC[C@H]1O[C@@H](n2ccc(=O)[nH]c2=O)[C@H](O)[C@@H]1O)N[C@H](Cc1ccccc1)C(=O)NCc1ccco1`: -4.88% (inactive); `CCCCC[C@H]1CN(C2CCCCC2)C(=O)[C@@H]1CC(=O)NCc1ccc(OC)cc1`: -1.3% (inactive); `C[C@@H](CN1CCC[C@H]1CN1C(N)=NC[C@@H]1Cc1ccccc1)N1C[C@@H](Cc2ccccc2)N(CCCC2CCCC2)C1=N`: 93.1% (active).
With `COc1ccc([N+](=O)[O-])cc1C1NN=C(c2cccc3ccccc23)S1` (stereo not given), the inhibition was -11% (inactive).
For the compound `CCCCCCCCCCOC(=O)Cn1c(COc2ccc(C)cc2)[n+](C)c2ccccc21`, the inhibition was 30.8% (inactive).
Turning to `COCCNc1nc(NCc2ccc(NC(C)=O)cc2)c2sccc2n1`, the inhibition was -8.59% (inactive).
Next, `CNS(=O)(=O)c1ccc(N2CCCC2=O)c([N+](=O)[O-])c1`: -23.5% (inactive); `Cc1cc(/C=C2/SC(=O)N(CC(=O)N3CCCC3)C2=O)ccc1N1CCOCC1`: -1.78% (inactive); `O=C(CCS(=O)(=O)c1ccccc1Cl)Nc1ccc(S(=O)(=O)Nc2ncccn2)cc1`: -5.9% (inactive).
Next, `CC(=O)c1c(C)[nH]c(C(=O)COC(=O)c2cccc(S(=O)(=O)N(C)c3ccccc3)c2)c1C`: 57% (active); `NCCCCC(C(=O)O)N(C(=O)OCc1ccccc1)C(=O)OCc1ccccc1` (stereo not given): 2.44% (inactive); `Cc1onc(C(=O)NN)c1C(=O)N1CCN(C(c2ccccc2)c2ccccc2)CC1`: 4.44% (inactive).
Next, `COC(=O)C1=C(C)NC(=O)/C1=C/c1ccc(CNS(=O)(=O)c2ccc(C)cc2)o1`: 8.24% (inactive).
Consider `CC(=O)c1ccc(N2CCN(C(=O)c3ccc4nc[nH]c4c3)CC2)cc1`, for which the inhibition is -1.75% (inactive).
Next, `CC1(C)CC(=O)C=C(N2CCOCC2)C1`: -7.94% (inactive); `CN(C(=O)CN1CCN(c2cc(-c3ccc(OCc4ccccc4)cc3)ncn2)CC1)c1ccccc1`: 30.1% (active).
In the case of `COc1cc(C(C(=O)NC2CCCC2)N(Cc2ccccc2)C(=O)c2snc(C(N)=O)c2N)ccc1O` (stereo not given) it was 0.09% (inactive).
Turning to `CCN1CN(Cc2ccccc2)CNC1=S`, the inhibition was 0.26% (inactive).
In the case of `O=C(Nc1cccc(Cl)c1)c1cncn1-c1ccc(F)cc1`, the inhibition was -4.54% (inactive).

The inhibition is the drop in the measured response relative to a control, in per cent.
